# In PubChem BioAssay (NCATS):
# Where “and” joins values, the source holds several entries; their conditions need not be identical. Equal values may be shown once. Unmarked numbers belong to inactive results. Inconclusive results are not listed. Where a call stands in place of a potency, no number is given. Calls of active or inactive are those of the source. Unless noted, calls follow the shape of the dose curve; as a rule, active = well fitted curve in the direction sought with a large enough effect; inconclusive = small, poorly fitted or top-dose-only effect, or another doubt; inactive = no such curve, though single readings can be large; an effect the other way counts as inactive or inconclusive.
# What was measured:
# [1] = qHTS of Nrf2 Activators: LOPAC Validation (AID 624149)
# Procedure, shortened: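 AREc32_Fluc cells, 1000/well, OPTI-MEM + 5% FBS, o/n 37 deg C 5% CO2; compound pin-transfer, 24 hr 37 deg C; Steady-Glo 30 min RT, luminescence read.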
# [2] = HTS Assay for Allosteric Antagonists of the Human D2 Dopamine Receptor: Hit Validation in HTRF (AID 624455)
# Procedure, shortened: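 HTRF read-out; cells stably expressing D1 receptor; hits scored for inhibition of D1-mediated response. Primary screen: calcium flux, force-coupled inducible Hek293 Trex D2 line, antagonism vs EC80 dopamine.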
# [3] = biological target: Tyrosine-protein kinase Yes (Homo sapiens) (UniProt P07947); assay: qHTS for small molecule inhibitors of Yes1 kinase: Primary Screen (AID 686947); also: potency is read from the fitted curve at half-maximal effect; nearly all actives have a fitted effect of over 60% in size
# Procedure, shortened: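 In this qHTS format, inhibition is expressed relative to DMSO controls with enzyme (maximum) and without enzyme (minimum). The 60 min room-temperature reaction uses 0.1 mM ATP, with ADP detected by luminescence.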
# [4] = qHTS for small molecule inhibitors of Yes1 kinase: Counter Assay (AID 686950);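 also: no kinase present so only ADP-Glo detection of a fixed ADP amount is tested; luminescence from ADP-Glo reporting ADP in a fixed ATP and ADP mixture; series mostly up to about 77 µM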
# Procedure, shortened: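 Measuring interference with ADP-Glo, the assay ran 60 min at room temperature on an ATP/ADP mix lacking enzyme. Values were normalized to ATP-plus-ADP (maximum) and ATP-only (minimum) DMSO controls.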
# [5] = qHTS assay for small molecule activators of the nuclear factor-kappa B (NF-kB) signaling pathway (AID 651749; active = well fitted activation curve with a large enough effect in the signal ratio; the % refers to the signal ratio; also: series mostly up to about 77 µM); conditions: NF-kB-bla ME-180 cells, beta-lactamase FRET ratio, 16 h; hits give high values
# Procedure, shortened: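 Beta-lactamase reporter expression, controlled by NF-kB response elements in ME-180 cells, was quantified fluorometrically via FRET disruption; cells at 2,000/well had been incubated with 23 nL test compound for 16 hr.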
# [6] = biological target: Peroxisome proliferator-activated receptor alpha (Homo sapiens) (UniProt Q07869); assay: qHTS assay for small molecule agonists of the peroxisome proliferator-activated receptor alpha (PPARalpha) signaling pathway (AID 651778); conditions: PathHunter PPARalpha complementation, chemiluminescence, 6 h; hits give high values
# Procedure, shortened: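 Cells plated at 2,000/well and held overnight at 37 C, 5% CO2, then compound added by pin tool for 6 hr; after PathHunter detection reagent and 60 min at room temperature, chemiluminescence from enzyme complementation was read.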
# [7] = qHTS assay for small molecule agonists of the antioxidant response element (ARE) signaling pathway (AID 651741; active = well fitted activation curve with a large enough effect in the signal ratio; the % refers to the signal ratio)
# Procedure, shortened: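 Beta-lactamase reporter expression driven by the antioxidant response element in HepG2 cells was detected by fluorescence with LiveBLAzer B/G FRET substrate (2 h, room temperature) following 16 h compound treatment at 37 C.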
# [8] = qHTS assay for small molecule disruptors of the mitochondrial membrane potential - 1 hr assay (AID 651754; calls by dose curve; also: nearly all actives have a fitted effect of over 35% in size)
# Procedure, shortened: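 Read-out: dye fluorescence at 490 nm ex/535 nm em (monomers) and 540 nm ex/590 nm em (aggregates) in HepG2 cells. Compound exposure 1 hr at 37C, followed by 30 min dye loading.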
# [9] = qHTS assay for small molecule disruptors of the mitochondrial membrane potential - 5 hr assay (AID 651755; calls by dose curve; also: nearly all actives have a fitted effect of over 40% in size)
# Procedure, shortened: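 Seed HepG2 overnight, add compound, incubate 5 hr at 37C and 5% CO2, stain 30 min with Mito-MPS, then measure monomer (490/535 nm) and aggregate (540/590 nm) fluorescence.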
# [10] = biological target: Tumor necrosis factor (Homo sapiens) (UniProt P01375); assay: qHTS assay to identify small molecules that stimulate Tumor Necrosis Factor-alpha (TNF-alpha) secretion (AID 651757; active = well fitted curve in the direction sought with a large enough effect in the signal ratio; the % refers to the signal ratio)
# Procedure, shortened: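 THP-1 cells, 3000/well; compound 17 hrs, 37 C; add cryptate/XL665 anti-TNF-alpha antibody pair; 3 hr RT; TR-FRET (HTRF) read of secreted TNF-alpha. Quantitative HTS format.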
# [11] = qHTS assay for environmental chemicals that activate the Aryl hydrocarbon Receptor (AhR) signaling pathway (AID 651777); conditions: 1A2-DRE human hepatoma cells, luciferase, 24 h; activation: hits give high values; also: nearly all actives have a fitted effect of over 15% in size
# Procedure, shortened: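 Following a 24 hr incubation with test chemicals at 37 C and 5% CO2, 1A2-DRE human hepatoma cells received One-Glo reagent; after 30 min at room temperature, luciferase output reflected CYP1A2 induction via AhR.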
# Chain of Peroxisome proliferator-activated receptor alpha (Homo sapiens) (Q07869 whole entry, looked up): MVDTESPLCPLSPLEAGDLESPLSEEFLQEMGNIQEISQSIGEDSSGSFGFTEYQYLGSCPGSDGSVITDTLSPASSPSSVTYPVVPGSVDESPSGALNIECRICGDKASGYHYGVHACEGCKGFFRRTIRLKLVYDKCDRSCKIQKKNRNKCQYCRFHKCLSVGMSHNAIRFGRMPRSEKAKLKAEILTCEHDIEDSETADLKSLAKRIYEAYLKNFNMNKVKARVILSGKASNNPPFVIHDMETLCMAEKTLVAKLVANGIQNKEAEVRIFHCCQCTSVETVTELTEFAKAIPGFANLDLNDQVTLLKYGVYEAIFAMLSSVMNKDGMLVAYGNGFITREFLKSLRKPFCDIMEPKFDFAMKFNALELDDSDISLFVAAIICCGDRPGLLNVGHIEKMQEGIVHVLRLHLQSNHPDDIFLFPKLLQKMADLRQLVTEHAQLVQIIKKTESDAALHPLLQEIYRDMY
# Chain of Tumor necrosis factor (Homo sapiens) (P01375 whole entry, looked up): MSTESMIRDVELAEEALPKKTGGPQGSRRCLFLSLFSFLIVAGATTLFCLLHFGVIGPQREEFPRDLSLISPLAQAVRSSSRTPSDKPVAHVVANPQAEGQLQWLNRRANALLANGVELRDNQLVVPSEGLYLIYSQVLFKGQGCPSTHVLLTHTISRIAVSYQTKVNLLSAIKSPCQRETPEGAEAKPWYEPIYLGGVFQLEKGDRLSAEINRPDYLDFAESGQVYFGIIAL
# Chain of Tyrosine-protein kinase Yes (Homo sapiens) (P07947 whole entry, looked up): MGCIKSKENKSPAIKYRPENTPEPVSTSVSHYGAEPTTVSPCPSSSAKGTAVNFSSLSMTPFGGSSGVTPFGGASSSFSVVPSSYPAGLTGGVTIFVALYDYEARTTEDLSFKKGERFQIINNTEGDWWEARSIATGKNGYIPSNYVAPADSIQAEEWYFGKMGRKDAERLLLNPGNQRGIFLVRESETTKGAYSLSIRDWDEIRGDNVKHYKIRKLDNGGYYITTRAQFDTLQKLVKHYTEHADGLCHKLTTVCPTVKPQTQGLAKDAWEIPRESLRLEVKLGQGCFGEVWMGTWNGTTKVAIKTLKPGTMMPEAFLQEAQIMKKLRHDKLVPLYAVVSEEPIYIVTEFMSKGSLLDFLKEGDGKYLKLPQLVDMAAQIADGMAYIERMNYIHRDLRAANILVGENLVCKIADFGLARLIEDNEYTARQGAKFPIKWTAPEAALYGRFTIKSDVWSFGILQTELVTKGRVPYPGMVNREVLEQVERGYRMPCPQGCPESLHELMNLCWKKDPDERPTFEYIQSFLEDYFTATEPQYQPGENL
smiles,measurement,setting,value
CN(C)C/C=C(/c1ccc(Br)cc1)c1cccnc1,outcome,[1],inactive
same,Potency,[2],inactive
Cc1cc(C)c(/C=C2\C(=O)Nc3ccccc32)[nH]1,outcome,[1],inactive
same,Potency,[2],inactive
same,Potency,[3],1370 nM (active)
same,outcome,[4],inactive
CCN(Cc1ccncc1)C(=O)C(CO)c1ccccc1 (centres undefined),outcome,[1],inactive
same,Potency,[2],inactive
NC1=NCC2c3ccccc3Cc3ccccc3N12 (centres undefined),outcome,[1],inactive
same,Potency,[2],inactive
COC(=O)C1=C(C)NC(C)=C(C(=O)OCCN(C)Cc2ccccc2)C1c1cccc([N+](=O)[O-])c1 (centres undefined),Potency,[2],inactive
Cc1scc2c1N(C(=O)CN1CCN(C)CC1)c1ccccc1NC2=O,outcome,[1],inactive
same,Potency,[2],inactive
CCn1ccnc1CC1COc2ccccc2O1 (centres undefined),outcome,[1],inactive
same,Potency,[2],inactive
CC(=O)[C@@]1(O)CC[C@H]2[C@@H]3CCC4=CC(=O)CC[C@]4(C)[C@H]3CC[C@@]21C,outcome,[1],inactive
same,Potency,[2],inactive
same,activation,[5],0.354%
same,max response,[6],-2.31%
CCCCOCCOCCOCc1cc2c(cc1CCC)OCO2,Potency,[7],inactive
same,activation,[5],-2.78% and 0.8%
same,Potency,[8],inactive
same,Potency,[9],inactive
same,outcome,[10],inactive
same,activation,[11],5.54% and 1.27%
same,max response,[6],-0.481% and -4.29%
CC(C)(C)NCC(O)c1cc(O)cc(O)c1 (centres undefined),outcome,[1],inactive
same,Potency,[2],inactive
CCOC(=O)c1cnc2c(cnn2CC)c1NN=C(C)C,outcome,[1],inactive
same,Potency,[2],inactive
CC(C)NCC(O)c1cc(O)cc(O)c1 (centres undefined),outcome,[1],inactive
same,Potency,[2],inactive
CC1=NS(=O)(=O)c2cc(Cl)ccc2N1,outcome,[1],inactive
same,Potency,[2],inactive
CN(C)C(=O)Oc1cccc([N+](C)(C)C)c1,outcome,[1],inactive
same,Potency,[2],inactive
N[C@@H](COP(=O)(O)O)C(=O)O,outcome,[1],inactive
same,Potency,[2],inactive
OCCN1CCN(CC/C=C2/c3ccccc3Sc3ccc(C(F)(F)F)cc32)CC1,outcome,[1],inactive
same,Potency,[2],inactive
NC(=O)c1cn(Cc2c(F)cccc2F)nn1,outcome,[1],inactive
same,Potency,[2],inactive
CCNC(=O)N1CCN(CCCC(c2ccc(F)cc2)c2ccc(F)cc2)CC1,outcome,[1],inactive
same,Potency,[2],inactive
C[N+](C)(C)CCCCCCCCCC[N+](C)(C)C,outcome,[1],inactive
same,Potency,[2],inactive
CN(C(=O)CCCOc1ccc2[nH]c(=O)ccc2c1)C1CCCCC1,outcome,[1],inactive
same,Potency,[2],inactive
CC(C)NNC(=O)c1ccncc1,outcome,[1],inactive
same,Potency,[2],inactive
C[C@]12CCC(=O)C=C1CC[C@@H]1[C@@H]2CC[C@@]2(C)[C@H]1CC[C@]2(O)C(=O)CO,outcome,[1],inactive
same,Potency,[2],inactive
C(=C\c1ccccc1)/CN1CCN(C(c2ccccc2)c2ccccc2)CC1,outcome,[1],inactive
same,Potency,[2],inactive
